{"source": "PubChem BioAssay AID1347416", "about": "(National Center for Advancing Translational Sciences (NCATS), 2020)", "note": "The whole screen tested about 4,100 compounds, of which about 1,600 (39%) were called active. Not shown: some 25% with an inconclusive outcome. The list shows a part of the results. Unmarked numbers belong to inactive results. Calls come from the whole dose curve; as a rule, active = well fitted inhibition curve with a large enough effect; inconclusive = small, poorly fitted or top-dose-only effect; inactive = no such curve, though single readings can be large or run the other way. % is set by controls: 0 for no effect and ±100 for the full control effect; potency is the fitted concentration of half-maximal effect."}
{"test": "qHTS Validation assay for Inhibitors of Plasmodium falciparum Dd2 growth in vitro; note: nearly all actives have a fitted effect of over 70% in size", "conditions": "P. falciparum Dd2 in RBCs, SYBR Green growth, 72 h; series mostly up to 28.7 µM; activity change, negative = inhibition: at the top concentration", "summary_of_the_method": "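P. falciparum Dd2-infected red blood cells (2.5% hematocrit, 0.3% parasitemia) grown 72 h at 37 °C under 5% O2 with compounds in a titration, 29 uM to 0.5 nM final. Growth read as SYBR Green-1 fluorescence after ~16 h lysis; artesunate 300 nM as positive control.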"}
{"smiles": "CC(=O)N1CCCN(C(=O)c2c[nH]c3ncccc23)CC1", "activity change, negative = inhibition": "39.5% [at 43.1 µM]"}
{"smiles": "CC1Oc2ccc(NC(=O)c3ccc(Cl)c(Cl)c3)cc2CN(Cc2ccccc2F)C1=O", "note": "(stereo unspecified)", "activity change, negative = inhibition": "-1.4%"}
{"smiles": "COc1cc(OC)cc(C(=O)Oc2c(CN3CCOCC3)cc(Cl)c3cccnc23)c1", "activity change, negative = inhibition": "2.5%"}
{"smiles": "COc1ccc(C(=O)N[C@@H]2CCC[C@@H]2C(=O)N2CCN(C(=O)c3ccco3)CC2)cn1", "activity change, negative = inhibition": "10.4%"}
{"smiles": "Cc1ccc(S(=O)(=O)c2nnn3c2nc(N2CCN(c4ccccn4)CC2)c2ccccc23)cc1", "Potency": "7500 nM (active)"}
{"smiles": "Cc1ccc(CN2CCc3oc(C)c(C(=O)N(C)CC(=O)N4CCCC4)c3C2)cc1", "activity change, negative = inhibition": "-21.8%"}
{"smiles": "CCCCc1ccc(NC(=O)CSC2=C(C#N)C(c3ccco3)C3=C(CCCC3=O)N2)cc1", "note": "(stereo unspecified)", "activity change, negative = inhibition": "-11.9%"}
{"smiles": "COc1ccc(CN2CCCC(N3CCc4ccccc4C3)C2)c(O)c1", "note": "(stereo unspecified)", "Potency": "2990 nM (active)"}
{"smiles": "Cc1cccn2c(=O)c3cc(C(=O)NC(C)c4ccccc4)c(=N)n(CCOCCO)c3nc12", "note": "(stereo unspecified)", "Potency": "10600 nM (active)"}
{"smiles": "COc1ccc(CCn2c(=N)c(C(=O)NCCN3CCOCC3)cc3c(=O)n4cccc(C)c4nc32)cc1OC", "Potency": "13300 nM (active)"}
{"smiles": "Cc1cccc(-c2ccc3c(c2)C(=O)N2C[C@H](O)C[C@H]2C(=O)N3)c1C", "activity change, negative = inhibition": "43.2% [at 43.1 µM]"}
{"smiles": "COc1ccc(CCn2c(=N)c(C(=O)NC3CCCC3)cc3c(=O)n4cccc(C)c4nc32)cc1", "Potency": "750 nM (active)"}
{"smiles": "O=c1c2ccccc2sc2nc(C3CCCCC3)n(Cc3ccco3)c(=O)c12", "Potency": "7500 nM (active)"}
{"smiles": "CCCCSc1nnc2c(n1)OC(C)N(C(C)=O)c1ccccc1-2", "note": "(stereo unspecified)", "activity change, negative = inhibition": "9.17%"}
{"smiles": "CN(C)c1cccc(-c2nccc3c(=O)cc(-c4cn[nH]c4)oc23)c1", "activity change, negative = inhibition": "-2.52% [at 43.1 µM]"}
{"smiles": "COc1ccccc1C(=O)NC1CCCN(c2cc(-c3ccc(F)cc3)[nH]n2)C1", "note": "(stereo unspecified)", "activity change, negative = inhibition": "-3.49%"}
{"smiles": "CCCNc1ccc(-c2nc(-c3ccncc3)no2)cc1[N+](=O)[O-]", "activity change, negative = inhibition": "8.71%"}
{"smiles": "Cc1cccn2c(=O)c3cc(C(=O)NC4CCCC4)c(=N)n(CCc4ccccc4)c3nc12", "Potency": "1880 nM (active)"}
{"smiles": "O=S(=O)(c1ccccc1)c1nnn2c1nc(NC1CCN(Cc3ccccc3)CC1)c1cc(Cl)ccc12", "Potency": "2990 nM (active)"}
{"smiles": "COc1ccc(CNC[C@H]2COCc3nc4cc(C(F)(F)F)ccc4n32)cn1", "activity change, negative = inhibition": "14.2% [at 43.1 µM]"}
{"smiles": "N#Cc1cccc(-c2cn3c(n2)N(C(=O)CC2CCCC2)CCC3)c1", "activity change, negative = inhibition": "-24.1%"}
{"smiles": "COc1ccc(CCn2c(=N)c(C(=O)NCc3ccco3)cc3c(=O)n4cccc(C)c4nc32)cc1", "Potency": "1680 nM (active)"}
{"smiles": "CC1(C)C[C@H](NCc2ccc(CO)o2)[C@@]2(CCC(=O)NCCN3CCOCC3)CC[C@](C)(O)C[C@@H]12", "activity change, negative = inhibition": "4.43%"}
{"smiles": "CC1CCN(c2nc3c(S(=O)(=O)c4ccccc4)nnn3c3ccc(Cl)cc23)CC1", "Potency": "2660 nM (active)"}
{"smiles": "O=C(NCCC1=CCCCC1)C1CCN(C(=O)c2ncn3c2COC(c2ccccc2)C3)CC1", "note": "(stereo unspecified)", "activity change, negative = inhibition": "36.1%"}
{"smiles": "Cc1cc(N)c2cc(NC(=O)/C=C/c3ccccc3Cl)ccc2n1", "Potency": "1880 nM (active)"}
